Growth data for 7 compounds are collected here from PubChem BioAssay (NCI).

The panel holds about 83,000 compounds, 20% with a hit somewhere; the sample as a whole holds those more often.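 Each cell line was grown in a 96-well plate and treated with one concentration of compound for 48 hours. Values below 10 were considered active.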 Values without a mark were called inactive. Activity calls are given as the source filed them.

Experiment in all cases: NCI-60 one-dose screen, 48 h (100 = growth as untreated, 0 = no growth, -100 = all killed)
The test system of assay [1] is HCT-15 colon. As to conditions: 10 µM unless noted.
The test system of assay [2] is HT29 colon. As to conditions: 10 µM unless noted.
Assay [3] relates to SNB-75 CNS. The following applies: 10 µM unless noted.
The test system of assay [4] is SNB-19 CNS. As to conditions: 10 µM unless noted.
In assay [5] the test system is U251 CNS. As to conditions: 10 µM unless noted.
Assay [6] has as its system PC-3 prostate. The following applies: 10 µM unless noted.
Assay [7] concerns SK-MEL-5 melanoma. As to conditions: 10 µM unless noted.
For assay [8], the system named is UACC-62 melanoma. As to conditions: 10 µM unless noted.
Assay [9] relates to LOX IMVI melanoma. The following applies: 10 µM unless noted.
For assay [10], the system named is SK-MEL-28 melanoma. The following applies: 10 µM unless noted.
The test system of assay [11] is SK-MEL-2 melanoma. As to conditions: 10 µM unless noted.
In assay [12] the test system is EKVX NSCLC. The following applies: 10 µM unless noted.
Assay [13] relates to SN12C renal. The following applies: 10 µM unless noted.
Assay [14] relates to UO-31 renal. As to conditions: 10 µM unless noted.
The subject of assay [15] is TK-10 renal. The following applies: 10 µM unless noted.
For assay [16], the system named is ACHN renal. The following applies: 10 µM unless noted.
The test system of assay [17] is CAKI-1 renal. As to conditions: 10 µM unless noted.
The subject of assay [18] is A498 renal. The following applies: 10 µM.
The subject of assay [19] is CCRF-CEM leukemia. The following applies: 10 µM unless noted.
The test system of assay [20] is HL-60(TB) leukemia. The following applies: 10 µM unless noted.

In the case of `CC(=O)O[C@@H]1CC[C@]2(C)[C@H]3CC[C@]4(C)C(=O)CC[C@H]4[C@@H]3C[C@@H]3SC(N)=N[C@@]32C1`, the growth in assay [1] is 35.2%; in assay [2], 10.2%; in assay [3], 73.2%; in assay [4], 54.7%; in assay [5], 37%; in [6] it was 71%. In addition, the growth in assay [7] was 32.5%; in assay [8], 38.2%; in assay [9], 66.3%; in assay [10], 72.2%; in assay [11] it was 49.8%; in [12], 78.3%. Moreover, the growth in assay [13] is 77.3%; in assay [14] it was 79.3%; in assay [15], 91.1%; in [16], 93.7%; in [17] it was 61.1%; in assay [18], 50.7%. Besides, the growth in assay [19] was 44.2%.
In the case of `O=NNc1ccccn1`, the growth in assay [1] is 40.2%; in assay [2], 34.3%; in [3], 95.5%; in assay [4], 101%; in assay [5], 80.1%; in assay [6], 82.9%. For the same compound, the growth in assay [7] is 99.3%; in assay [8], 85.9%; in [9], 71.1%; in assay [10], 100%; in assay [11] it was 23.3%; in assay [12], 109%. Also, the growth in assay [13] was 87.4%; in assay [14], 83.6%; in [15] it was 91%; in assay [16], 11.2%; in [17] it was 43.6%; in assay [18], 96.5%. The growth in [19] is 126%.
For `O=C(Nc1ccc(Br)cc1)c1cc(Br)cc(Br)c1O`, the growth was -14.6% (active) in [1]; 23.5% in [2]; -10.5% (active) in [3]; 11% in [4]; 6.11% (active) in assay [5]; 9.67% (active) in assay [6]. Further, the growth was -71% (active) in assay [7]; -14.2% (active) in assay [8]; -7.5% (active) in assay [9]; 33.7% in assay [10]; -21.8% (active) in assay [11]; 10.7% in [12]. In addition, the growth was -2.01% (active) in assay [13]; 4.99% (active) in assay [14]; 14.6% in assay [15]; -19.5% (active) in assay [16]; -6.11% (active) in [17]; 32.2% in assay [18]. For the same compound, the growth in assay [19] is 13.5%.
Regarding `CS(=O)(=O)CCN1CC2CCCC(C2)C1`, the growth in assay [1] was 99.5%; in assay [2] it was 96.7%; in [3], 94.1%; in assay [4], 99.8%; in [5], 101%; in assay [6], 90.1%. In addition, the growth is 104% in assay [7]; 102% in [8]; 104% in assay [9]; 105% in [10]; 105% in assay [11]; 102% in assay [12]. Moreover, the growth is 98.2% in [13]; 96.9% in assay [14]; 96.4% in assay [15]; 97.7% in [16]; 97.1% in assay [17]; 81.4% in [20]. In addition, in assay [19], the growth is 97.2%.
As to `COC(=O)[C@@H](C[C@H](Cc1ccccc1)NC(=O)c1csc([C@@H](C[C@H](C(C)C)N(C)C(=O)[C@@H](NC(=O)[C@H]2CCCCN2C)C(C)C)OC(C)=O)n1)NC(=O)OCc1ccccc1`, the growth in assay [1] was 9.05% [9.5 µM] (active); in assay [2] it was -19.6% [9.5 µM] (active); in assay [3], 25.6% [9.5 µM]; in [4] it was 25.4% [9.5 µM]; in assay [5], 6.82% [9.5 µM] (active); in [6] it was 32.2% [9.5 µM]. For the same compound, the growth in assay [7] was -3.63% [9.5 µM] (active); in assay [8], 27.1% [9.5 µM]; in [9] it was 14.7% [9.5 µM]; in assay [10], -52.6% [9.5 µM] (active); in assay [11] it was -10.4% [9.5 µM] (active); in [12] it was 51.5% [9.5 µM]. Further, the growth is 15% [9.5 µM] in assay [13]; 27.3% [9.5 µM] in assay [14]; 45.2% [9.5 µM] in assay [15]; 16.4% [9.5 µM] in [16]; 35.1% [9.5 µM] in [17]; 6.42% [9.5 µM] (active) in assay [19].
With `COC1OC(CO)C(O)C(O)[CH]1[Hg][O]C(C)=O` (configuration not stated), the growth in assay [1] is 87.1%; in assay [2] it was 79.8%; in assay [3], 77.3%; in assay [4], 94.4%; in [5], 67.7%; in [6] it was 87.9%. Moreover, the growth is 86.2% in assay [7]; 85.9% in [8]; 82.3% in assay [9]; 97.5% in [10]; 107% in [11]; 111% in assay [12]. Besides, the growth was 88.5% in [13]; 101% in [14]; 111% in assay [15]; 98.5% in [16]; 101% in assay [17]; 106% in [18]. Moreover, the growth in assay [19] was 96.1%.
With `COP(=S)(N1CC1)N1CC1`, the growth in assay [1] was 109%; in assay [2], 103%; in [3] it was 103%; in assay [4], 112%; in [5], 108%; in assay [6] it was 91.9%. The growth in assay [7] was 104%; in assay [8], 109%; in assay [9] it was 104%; in [10], 114%; in [11], 103%; in [12], 106%. The growth in assay [13] was 112%; in assay [14], 84.3%; in [15] it was 110%; in assay [16] it was 103%; in assay [17], 93.6%; in assay [20] it was 106%. Besides, the growth in assay [19] is 105%.
